Sampled rows, rich in hits. Any-hit rate of the full collection: about 1.4%.
PrPC surface inh: reduces human prion protein on the cell surface; 0.43% of 370,000 active; inhibition, % at 13.8 µM; P04156; cell surface PrPC, TR-FRET read-out; AID 720596; in the data active means inhibition above about 24%
PrP UTR inh: inhibition of PrP 5' UTR reporter expression. cell-based PrP 5' UTR mRNA reporter, plate reader. inhibition, % (concentration not given with the values). 0.35% of 340,000 active; in the data active means inhibition above about 52%
Vc quorum ag: inducers of Vibrio cholerae quorum light production without autoinducers; activation, % at 18.7 µM; 0.16% of 350,000 active; V. cholerae BH1578 lux reporter, luminescence, 6 h; in the data active means activation mostly above about 9.7%, no sharp cut-off
PriA SSB inh: blocks PriA binding to SSB C-terminal tail; 0.6% of 430,000 active; AlphaScreen SSBct-PriA binding, biotinylated peptide; inhibition, % at 33 µM; AID 1272365; in the data active means inhibition mostly above about 37%, no sharp cut-off; inactive means mostly below about 20%
FadD28 FP inh: M. tuberculosis FadD28 bisubstrate binding inhibition. FadD28 bisubstrate probe binding, fluorescence polarization. AID 588549. inhibition, % at 12.5 µM. 0.22% of 360,000 active; in the data active means inhibition above about 8.5%, passing the limit was not always enough
A number is an active result; ! = a repeat was not active.

Screening Cc1ccc(S(=O)(=O)N2CCCCC2)cc1NC(=O)Cn1cnnn1 returned PrPC surface inh inactive, PrP UTR inh inactive, Vc quorum ag inactive, PriA SSB inh inactive and FadD28 FP inh inactive.
CC(C)CC(N)c1csc(Nc2ccccn2)n1 (stereo unspecified) was read as PrPC surface inh inactive, Vc quorum ag inactive and FadD28 FP inh inactive.
For COc1ccccc1C1(C(=O)Nc2ccc3c(c2)C(=O)NCC3)CCOCC1 the results were PriA SSB inh inactive.
CCc1cccc2sc(N(CCCN3CCOCC3)C(=O)c3ccc4c(c3)OCCO4)nc12 was read as PriA SSB inh 28.
Cc1cc(NC(=O)c2cc(-c3cccs3)nc3ccccc23)no1 was read as PrPC surface inh inactive, PrP UTR inh inactive, Vc quorum ag inactive, PriA SSB inh inactive and FadD28 FP inh inactive.
Screening COc1ccc(C(=O)COC(=O)c2cc(CC(C)C)nc3ccccc23)cc1OC returned PriA SSB inh inactive.
C=C1C(=O)O[C@H]2C[C@@H](C)[C@@H]3C=CC(=O)[C@@]3(C)C[C@H]12 was read as PrPC surface inh 26 and PriA SSB inh inactive.
O=C1SC(Nc2cccc3ccccc23)C(=O)N1c1ccc(F)cc1 (stereo unspecified) was read as PriA SSB inh inactive.
Screening CCOc1ccc(CCNC(=O)c2ccc3c(=O)[nH]c4c(C(=O)NC(C)C)sc(=S)n4c3c2)cc1 returned PrPC surface inh inactive, PrP UTR inh inactive, Vc quorum ag inactive, PriA SSB inh inactive and FadD28 FP inh 21.
Screening O=C(c1ccsc1)N1CCC(N2CCC(Oc3nccs3)CC2)CC1 returned PriA SSB inh inactive.
Screening COc1cccc(/C=N/Nc2ncnc(N)c2[N+](=O)[O-])c1OC returned PrP UTR inh inactive, Vc quorum ag inactive and FadD28 FP inh inactive.
For CCN1C(=O)c2cc(NS(=O)(=O)c3cc(C)c(C)cc3OC)ccc2Oc2ccccc21 the results were PriA SSB inh inactive.
CS(=O)(=O)c1ccc2nc(Nc3nc4c(F)cccc4s3)sc2c1 was read as PriA SSB inh inactive.
Screening CCCN1CCCc2cc(CCNS(=O)(=O)c3cc(C)ccc3OCC)ccc21 returned PriA SSB inh 71.
Screening Cc1ccc(C=NNC(=O)CNC(=O)c2ccc(S(=O)(=O)N(C)C)cc2)cc1 returned PriA SSB inh inactive.
Screening CCNC(=S)N(Cc1ccc2c(c1)OCO2)C1CC(=O)N(c2ccc(F)cc2)C1=O (stereo unspecified) returned PrPC surface inh inactive, PrP UTR inh inactive, Vc quorum ag inactive, PriA SSB inh inactive and FadD28 FP inh inactive.
Cc1cccnc1Nc1nc(-c2ccccc2)cs1 was read as PrPC surface inh inactive, PrP UTR inh inactive, Vc quorum ag inactive, PriA SSB inh inactive and FadD28 FP inh inactive.
For O=[N+]([O-])c1cccnc1Sc1ccc(Br)cc1 the results were PrPC surface inh inactive, PrP UTR inh inactive, Vc quorum ag inactive, PriA SSB inh 48 and FadD28 FP inh inactive.
O=[N+]([O-])c1cc(-n2cccc2)ccc1N1CCOCC1 was read as PrPC surface inh inactive, PrP UTR inh inactive, Vc quorum ag inactive, PriA SSB inh 47 and FadD28 FP inh inactive.
CN=c1scc(-c2ccc(F)cc2)n1/N=C/c1ccc(O)c(O)c1 was read as PrPC surface inh inactive, PrP UTR inh inactive, Vc quorum ag inactive and FadD28 FP inh 37.
`O=C(CCc1ccccc1O)NN=Cc1ccc(Sc2cccc3cccnc23)o1` gave PriA SSB inh 94.
Nc1nc(-c2ccccn2)nc(N)c1Cc1ccc(Cl)cc1Cl was read as PrPC surface inh inactive, PrP UTR inh inactive, Vc quorum ag inactive, PriA SSB inh 54 and FadD28 FP inh inactive.
Cc1cccnc1Nc1nc(-c2ccccn2)cs1 was read as PrPC surface inh inactive, PrP UTR inh inactive, Vc quorum ag inactive, PriA SSB inh 68 and FadD28 FP inh inactive.
CCOc1ccc(C)cc1S(=O)(=O)NCC1CCN(Cc2ccco2)CC1 was read as PriA SSB inh inactive.
COc1ccc(C(=O)CSc2nnc(-c3ccncc3)o2)cc1 was read as PriA SSB inh inactive.
`O=C(O)c1[nH]c2ccccc2c1C(c1cc(Br)ccc1O)c1c(C(=O)O)[nH]c2ccccc12` gave PrPC surface inh inactive, PrP UTR inh inactive, Vc quorum ag inactive, PriA SSB inh inactive and FadD28 FP inh 35.
O=C(OCc1ccc([N+](=O)[O-])cc1)c1cc([N+](=O)[O-])ccc1N1CCOCC1 was read as PrPC surface inh inactive, PrP UTR inh inactive, Vc quorum ag inactive, PriA SSB inh inactive and FadD28 FP inh inactive.
CSc1cccc(C(=O)N(CCn2cccn2)c2nc3c(Cl)cccc3s2)c1 was read as PriA SSB inh inactive.
CCOc1ccc(S(=O)(=O)Nc2ccc(Nc3ccc(-n4cccn4)nn3)cc2)cc1 was read as PriA SSB inh 70.
`O=C(Nc1ccccc1[N+](=O)[O-])C(=O)N1CCN(Cc2ccc3c(c2)OCO3)CC1` gave PriA SSB inh 50.
COc1ccccc1C(=O)Nc1nc2ccc(S(C)(=O)=O)cc2s1 was read as PrPC surface inh inactive, PrP UTR inh inactive, Vc quorum ag inactive, PriA SSB inh inactive and FadD28 FP inh inactive.
For Cn1/c(=N/NC(=O)COc2ccc(Cl)cc2Cl)sc2ccccc21 the results were PriA SSB inh inactive.
For O=C(c1ccc(-c2cc(O)c3ncccc3c2)cc1)N1CCNCC1 the results were PrPC surface inh inactive, PrP UTR inh inactive, Vc quorum ag inactive, PriA SSB inh 74 and FadD28 FP inh inactive.
For c1ccc(COc2ccc(-c3cc4nc(NCCOc5ccccc5)ccn4n3)cc2)cc1 the results were PrPC surface inh inactive, Vc quorum ag inactive and FadD28 FP inh inactive.
Cc1ccc(Nc2ccc(S(=O)(=O)N3CCOCC3)cc2[N+](=O)[O-])cc1C was read as PrPC surface inh inactive, PrP UTR inh inactive, Vc quorum ag inactive, PriA SSB inh 69 and FadD28 FP inh inactive.
For Cc1ccc(OCc2nc(-c3ccccn3)n[nH]2)cc1 the results were PrPC surface inh inactive, PrP UTR inh inactive, Vc quorum ag inactive, PriA SSB inh 109 and FadD28 FP inh inactive.
COc1cc(Cl)cc(C(c2c(C(=O)O)[nH]c3ccccc23)c2c(C(=O)O)[nH]c3ccccc23)c1O was read as PrPC surface inh inactive, PrP UTR inh inactive, Vc quorum ag inactive, PriA SSB inh inactive and FadD28 FP inh 33.
For Oc1ccc(F)c2cccnc12 the results were PrPC surface inh inactive, PrP UTR inh inactive, Vc quorum ag inactive, PriA SSB inh 81 and FadD28 FP inh inactive.
`CCC(C)Nc1c([N+](=O)[O-])cc(C(C)(C)C)cc1[N+](=O)[O-]` (stereo unspecified) gave PriA SSB inh 117.
For Cc1cccc(Nc2nc(-c3ccccn3)cs2)n1 the results were PrPC surface inh inactive, Vc quorum ag inactive, PriA SSB inh 95 and FadD28 FP inh inactive.
`Cc1cc([N+](=O)[O-])nn1Cc1ccc(C(=O)NN=Cc2ccc(O)cc2O)cc1` gave PriA SSB inh inactive.
`CCc1cccc2sc(N(CCN(C)C)C(=O)c3cccc(SC)c3)nc12` gave PriA SSB inh 42.
`CN(C)CCN(C(=O)c1ccc(C(=O)c2ccccc2)cc1)c1nc2cc3c(cc2s1)OCO3` gave PrPC surface inh inactive, PrP UTR inh inactive, Vc quorum ag inactive, PriA SSB inh 43! and FadD28 FP inh inactive.
Screening CONC(=O)c1csc(Nc2cccc(C)n2)n1 returned PriA SSB inh inactive.

Screens from PubChem.
